Screens: PubChem BioAssay, several laboratories
DAT uptake mod = modulates human dopamine transporter uptake under cocaine; LLC-PK1 hDAT cells, [14C]-dopamine uptake with cocaine IC80; actives deviate in either direction; actives 1.3% (n = 110,000); AID 449768; Q01959; B-score at 10 µM;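 active = Z score or B-score, a plate-position-corrected score, falls beyond the plate's 99.7% confidence bounds, in either direction; inactive = both scores lie inside the 99.7% bounds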;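 note: scored against the spread of the other compound wells on the same plate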
D1 mod = D1 dopamine receptor (human) allosteric modulation; P21728; HEK293 D1, CRE-luciferase, dopamine EC30 potentiation; actives deviate in either direction; B-score at 10 µM; actives 5.9% (n = 58,000); AID 641;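 active = luminescence count or its row- and column-corrected plate score outside the 99.7% band of the plate's sample wells, on either side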
Target sequence (P21728 whole entry, looked up): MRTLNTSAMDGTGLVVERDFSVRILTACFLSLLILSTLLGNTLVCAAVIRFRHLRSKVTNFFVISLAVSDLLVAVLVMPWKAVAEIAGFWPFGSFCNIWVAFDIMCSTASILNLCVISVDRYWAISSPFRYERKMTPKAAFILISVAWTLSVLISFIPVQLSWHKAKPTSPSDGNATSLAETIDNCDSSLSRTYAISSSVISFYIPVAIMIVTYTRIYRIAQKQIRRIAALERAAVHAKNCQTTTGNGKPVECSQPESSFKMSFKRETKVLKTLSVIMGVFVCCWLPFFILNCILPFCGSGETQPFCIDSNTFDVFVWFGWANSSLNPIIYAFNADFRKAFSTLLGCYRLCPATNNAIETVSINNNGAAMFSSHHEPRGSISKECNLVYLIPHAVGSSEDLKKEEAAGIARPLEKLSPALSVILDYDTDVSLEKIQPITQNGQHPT
PostGolgi yeast = growth inhibition of a yeast mutant, post-Golgi transport screen; AID 739; post-Golgi transport phenotypic cell assay; actives 0.9% (n = 98,000); inhibition, % at 10 µM;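 note: yeast cells grown in 1536-well plates; yeast grown about 18 h at 30C before absorbance read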
Cav32 inh = inhibitors of human Cav3.2 T-type calcium channel; O95180; Cav3.2-expressing cells, Fluo-4 calcium fluorescence FDSS; active compounds read low; B-score at 10 µM; actives 4% (n = 100,000);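 active = single-dose well whose peak fluorescence ratio is a statistical outlier from its plate by either plate-standardised score or position-corrected B-score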
PLAP act = activates human placental alkaline phosphatase; actives 1.2% (n = 96,000); P05187; activation fold at 20 µM; purified PLAP enzyme, luminescent substrate read-out; active compounds read high; in the data active = activation fold above about 2
PostGolgi ctrl = growth of the yeast control strain, post-Golgi counter-screen; efflux-deficient yeast background strain, growth absorbance A615, 16 h; inhibition, % at 10 µM; actives 5% (n = 98,000); AID 738
D1 mod confirm = confirmation of human D1 dopamine receptor allosteric modulators; shares compounds with D1 mod; HEK293 D1 CRE-luciferase, dopamine EC30 potentiation; active compounds read high; luminescence at 10 µM; actives 88% (n = 2,200);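 active = luminescence in either of two replicates above the same-plate mean plus 3 SD of the low-dose dopamine control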
D1 no dopamine = activates D1 CRE-luciferase signal without dopamine present | shares compounds with D1 mod | HEK293 D1 CRE-luciferase, luminescence, no dopamine; active compounds read high | luminescence at 10 µM | actives 0.8% (n = 1,900) | AID 646; in the data active = luminescence above about 3900
Isoprot counter = counter-screen for D1 modulators: isoproterenol response in HEK293 cells. shares compounds with D1 mod. HEK293 D1 CRE-luciferase, isoproterenol EC30 counter-screen. calls only at 10 µM. actives 63% (n = 2,200);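 active = luminescence in either replicate above plate mean of wells with a partly effective reference agonist dose plus 3 SD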;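 note: isoproterenol raises cAMP through native beta-adrenoceptor Gs so signal bypasses D1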
An asterisk follows results filed as active; i = inactive; / = no result given; + = active, no number. An excerpt weighted towards active compounds, which were near 12% of everything screened. Cut-off read from the data, not from the text of the source, unless noted: active = inhibition above about 30%; inactive = the rest.

SMILES | DAT uptake mod | D1 mod | PostGolgi yeast | Cav32 inh | PLAP act | PostGolgi ctrl | D1 mod confirm | D1 no dopamine | Isoprot counter
O=C(NCc1ccco1)C1CCC(CNS(=O)(=O)c2cccc3cccnc23)CC1 (stereo not drawn) | -0.167 | -0.41 | -2.2 | 1.05 | 1 | -1.8 | / | / | /
CC(=O)c1c(C)nc2nonc2c1N | / | -0.567 | -27.8 | / | 0.9 | -6.0 | / | / | /
C=CCn1c(C(C)NC(=O)COC)nc2ccccc21 (stereo not drawn) | 2.25 | 5.4* | -5.5 | -0.191 | 1.2 | 13.8 | 5084 | 1624 | i
COc1ccc(C2=Nn3c(nnc3-c3ccc(OC)cc3)SC2)cc1 | 0.621 | 8.12* | 28.7 | -7.23* | 1.1 | 42.3* | 16788* | 2416 | +
Cc1nn2c(-c3cccc(NC(=O)CN4CCOCC4)c3)nnc2c2ccccc12 | 0.68 | 0.554 | / | 0.555 | / | / | / | / | /
CN1C(=O)C2(C(C#N)=C(N)Oc3c2oc(CO)cc3=O)c2ccccc21 (stereo not drawn) | 0.00903 | 8.88* | 9.1 | 0.258 | 0.8 | 0.2 | 5568 | 1636 | i
CCOC(=O)C1CCN(C(=O)CSCc2nc(-c3ccc(OCC)cc3)oc2C)CC1 | 1.66 | 5.73* | -0.2 | -2.51 | 1.6 | 16.3 | 12112* | 1828 | +
CCN(CC)C(=O)c1sc(NC(=O)c2ccc3c(c2)OCO3)c(C#N)c1C | -0.015 | / | -1.7 | 0.669 | 0.9 | 6.1 | / | / | /
O=C(CC1(O)C(=O)Nc2cc(Cl)cc(Cl)c21)c1ccncc1 (stereo not drawn) | -1.49 | 3.54* | -4.6 | -0.21 | / | 5.2 | 7604 | 1960 | i
CN(Cc1ccccc1)C(=O)[C@H]1CCC(=O)N1Cc1ccco1 | -0.83 | / | -0.7 | 1.13 | 1.7 | -1.3 | / | / | /
Cc1ccc2c(c1)-c1c(ssc1=S)C(C)(C)N2C(=O)CSc1nncn1C | -0.637 | 3.85* | 10.0 | 0.143 | 1.1 | 5.6 | 11288* | 1508 | i
CCOC(=O)c1[nH]c(C)c(C(=O)c2cc(F)ccc2F)c1C | / | 5.66* | 10.1 | / | 1 | 15.0 | 8492* | 1728 | +
O=C(CCn1cccc1)NCc1ccc(Cl)cc1 | 0.0491 | -0.471 | 9.2 | -0.0546 | 1 | 13.7 | / | / | /
Cn1c(=O)c2c(nc(NCCc3ccccc3)n2Cc2ccc(F)cc2)n(C)c1=O | 0.414 | -2.36 | 2.0 | -0.326 | 1.2 | 12.6 | / | / | /
CCOc1ccc(OCc2ccc(C(=O)NCc3ccncc3)o2)cc1 | -0.0168 | -0.555 | -2.9 | 1.01 | 0.8 | 29.4 | / | / | /
CN1Cc2cc(C(=O)c3cc(Cl)cc(CSc4ncccn4)c3O)cnc2NC1=O | -0.736 | 4.49* | 13.9 | -1.03 | 1 | 12.2 | 8560* | / | +
O=C(Nc1cccnc1)c1ccc(Cl)c(S(=O)(=O)N2CCCCCC2)c1 | 0.668 | 0.0685 | -2.3 | -1.09 | 1.5 | 3.5 | / | / | /
CCN(CC)c1ncnc2sc(C(=O)N3CCN(c4ccccc4)CC3)c(C)c12 | 0.042 | -0.997 | 9.0 | -0.215 | 1.5 | 17.1 | / | / | /
CCCOn1c(OCC(C)C)nc2ccccc2c1=O | -1.54 | 4.46* | -1.7 | -5.02* | 0.9 | 15.4 | 12220* | 1508 | +
CCCOc1ccc(C(O)C(CN2CCOCC2)c2ccccc2)cc1 (stereo not drawn) | -0.0247 | / | 11.2 | 0.585 | 1.3 | 10.6 | / | / | /
C=CCOC(=O)C1=C[C@@H](c2csc3ccccc23)[C@H](CCCO)[C@@H](OCC)O1 | 1.17 | / | / | -1.09 | / | / | / | / | /
C=CCN1C(=O)/C(=C2\SC(N3CCOCC3)=NC2=O)c2cc(Br)ccc21 | -0.326 | 8.98* | 25.7 | -2.61 | 1.2 | 8.7 | 17804* | 1580 | +
CSc1ccc(N2C(=O)NC3(CCCCC3)C2=O)cc1 | -0.559 | -1.28 | 18.2 | -0.485 | 0.9 | 23.3 | / | / | /
COC(=O)c1ccc(CSc2nc3c(cnn3-c3ccc(Cl)cc3)c(=O)[nH]2)o1 | -0.716 | 1.52 | -4.2 | 0.11 | 1.7 | 5.2 | / | / | /
CCN(CC)C(=O)c1sc(NC(=O)Cc2cccs2)c(C#N)c1C | 1.1 | 6.95* | 17.4 | 0.613 | 1.1 | 7.9 | 11496* | 1544 | i
Cc1cc(C)c2c(c1)-c1c(ssc1=S)C(C)(C)N2C(=O)CSc1nncn1C | 0.359 | 0.249 | 10.1 | 0.441 | 1.5 | -1.9 | / | / | /
CCOc1ccc(C(=O)N2CCSC2=S)cc1 | -0.886 | / | / | -0.705 | / | / | / | / | /
